Data: publication PMC7862700, “An all-to-all approach to the identification of sequence-specific readers for epigenetic DNA modifications on cytosine”

Assays:
Test in all cases: DAPPL (digital affinity profiling via proximity ligation, sequencing); 10 mM Tris-HCl pH 7.5, 50 mM NaCl, 1 mM DTT, 4% glycerol, room temperature, 30 min; GST-TFs on glutathione beads, 16-mer random dsDNA library, 0.1% formaldehyde crosslink after washing; high values mean tight binding
FEV = target: T1, FEV (Homo sapiens, UniProt Q99581 1-238); conditions: protein: recombinant; tags: N-terminal GST; dsDNA, one strand shown
T1 sequence: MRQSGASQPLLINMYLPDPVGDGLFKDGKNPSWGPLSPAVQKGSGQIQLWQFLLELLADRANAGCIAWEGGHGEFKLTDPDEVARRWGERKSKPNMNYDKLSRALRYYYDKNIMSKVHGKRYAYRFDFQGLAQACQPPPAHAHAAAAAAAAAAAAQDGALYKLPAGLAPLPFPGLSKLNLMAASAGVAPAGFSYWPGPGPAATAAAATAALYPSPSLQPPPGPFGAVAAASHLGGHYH
Method in brief: (§1)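 Human transcription factors were made in yeast as GST fusions, captured on glutathione beads and barcoded with DNA. With a tag-only sample included, the pool was incubated with 200 nmole of a random double-stranded 16-mer DNA library in Tris/NaCl/DTT/glycerol buffer at room temperature for 30 min, then crosslinked with 0.1% formaldehyde after washing, ligated by proximity, amplified and sequenced. For binding signal, each hexamer's read frequency for a factor is divided by its frequency for the tag-only sample.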

ETV5 = ETV5 (Homo sapiens, UniProt P41161 1-510); conditions: protein: recombinant; tags: N-terminal GST; dsDNA, one strand shown
Chain of ETV5 (P41161 whole entry): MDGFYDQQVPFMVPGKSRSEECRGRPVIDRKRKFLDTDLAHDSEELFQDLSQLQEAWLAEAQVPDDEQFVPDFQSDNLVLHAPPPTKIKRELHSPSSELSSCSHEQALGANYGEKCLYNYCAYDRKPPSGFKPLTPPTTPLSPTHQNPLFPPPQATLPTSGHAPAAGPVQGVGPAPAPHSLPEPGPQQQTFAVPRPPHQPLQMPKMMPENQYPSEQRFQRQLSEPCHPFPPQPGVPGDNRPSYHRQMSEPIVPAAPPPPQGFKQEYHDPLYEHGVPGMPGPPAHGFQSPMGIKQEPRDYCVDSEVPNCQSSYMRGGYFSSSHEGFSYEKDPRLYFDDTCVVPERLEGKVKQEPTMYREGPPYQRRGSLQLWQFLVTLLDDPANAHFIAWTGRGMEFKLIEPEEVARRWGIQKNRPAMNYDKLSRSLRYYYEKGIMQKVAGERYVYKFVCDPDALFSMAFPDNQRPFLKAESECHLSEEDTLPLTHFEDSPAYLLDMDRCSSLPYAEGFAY
Method in brief: as §1

HSF1 = HSF1 (Homo sapiens, UniProt Q00613 1-529); conditions: protein: recombinant; tags: N-terminal GST; chain copies: 3; dsDNA, one strand shown
Chain of HSF1 (Q00613 whole entry): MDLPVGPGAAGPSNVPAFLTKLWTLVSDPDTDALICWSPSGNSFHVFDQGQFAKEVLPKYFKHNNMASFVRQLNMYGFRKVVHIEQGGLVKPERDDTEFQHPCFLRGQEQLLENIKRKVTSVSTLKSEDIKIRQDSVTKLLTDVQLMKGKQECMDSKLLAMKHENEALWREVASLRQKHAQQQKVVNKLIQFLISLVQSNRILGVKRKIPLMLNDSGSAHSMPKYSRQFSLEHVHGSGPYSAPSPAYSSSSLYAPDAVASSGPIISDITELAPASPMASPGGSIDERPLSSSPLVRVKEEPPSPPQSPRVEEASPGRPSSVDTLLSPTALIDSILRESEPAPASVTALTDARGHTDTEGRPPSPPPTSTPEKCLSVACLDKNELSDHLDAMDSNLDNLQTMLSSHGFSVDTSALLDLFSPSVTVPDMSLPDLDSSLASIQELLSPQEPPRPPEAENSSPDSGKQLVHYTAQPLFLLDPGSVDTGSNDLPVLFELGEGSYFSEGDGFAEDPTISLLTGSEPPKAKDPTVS
Method in brief: as §1

SPIC = target: T2, SPIC (Homo sapiens, UniProt Q8N5J4 1-248); conditions: protein: recombinant; tags: N-terminal GST; dsDNA, one strand shown
T2 sequence: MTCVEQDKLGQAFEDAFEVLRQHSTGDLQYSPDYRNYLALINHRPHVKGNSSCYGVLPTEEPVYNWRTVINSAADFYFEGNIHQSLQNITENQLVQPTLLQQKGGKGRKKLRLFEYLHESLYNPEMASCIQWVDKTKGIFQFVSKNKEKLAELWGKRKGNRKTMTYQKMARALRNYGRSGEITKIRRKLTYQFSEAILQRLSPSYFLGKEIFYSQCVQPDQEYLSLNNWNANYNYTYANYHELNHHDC
Method in brief: as §1

ELF4 = ELF4 (Homo sapiens, UniProt Q99607 1-663); conditions: protein: recombinant; tags: N-terminal GST; dsDNA, one strand shown
Chain of ELF4 (Q99607 whole entry): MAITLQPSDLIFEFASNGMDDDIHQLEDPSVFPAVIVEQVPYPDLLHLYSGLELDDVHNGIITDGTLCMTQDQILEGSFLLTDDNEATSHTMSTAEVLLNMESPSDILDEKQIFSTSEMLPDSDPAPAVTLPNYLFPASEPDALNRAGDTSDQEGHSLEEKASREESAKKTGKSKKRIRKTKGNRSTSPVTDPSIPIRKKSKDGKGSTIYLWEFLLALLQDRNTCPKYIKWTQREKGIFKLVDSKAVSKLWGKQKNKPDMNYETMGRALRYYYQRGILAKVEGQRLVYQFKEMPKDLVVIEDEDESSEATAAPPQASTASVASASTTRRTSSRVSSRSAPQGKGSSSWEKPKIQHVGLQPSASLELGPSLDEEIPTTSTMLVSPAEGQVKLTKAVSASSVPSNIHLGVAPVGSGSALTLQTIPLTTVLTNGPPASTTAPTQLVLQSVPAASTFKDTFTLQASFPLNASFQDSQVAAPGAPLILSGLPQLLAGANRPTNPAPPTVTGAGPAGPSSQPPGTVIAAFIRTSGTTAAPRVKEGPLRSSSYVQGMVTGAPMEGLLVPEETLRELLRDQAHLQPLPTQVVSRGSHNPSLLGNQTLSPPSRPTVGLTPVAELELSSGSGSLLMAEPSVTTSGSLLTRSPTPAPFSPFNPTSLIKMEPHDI
Method in brief: as §1

ELK4 = target: T3, ELK4 (Homo sapiens, UniProt P28324-2 1-405); conditions: protein: recombinant; tags: N-terminal GST; dsDNA, one strand shown
T3 sequence: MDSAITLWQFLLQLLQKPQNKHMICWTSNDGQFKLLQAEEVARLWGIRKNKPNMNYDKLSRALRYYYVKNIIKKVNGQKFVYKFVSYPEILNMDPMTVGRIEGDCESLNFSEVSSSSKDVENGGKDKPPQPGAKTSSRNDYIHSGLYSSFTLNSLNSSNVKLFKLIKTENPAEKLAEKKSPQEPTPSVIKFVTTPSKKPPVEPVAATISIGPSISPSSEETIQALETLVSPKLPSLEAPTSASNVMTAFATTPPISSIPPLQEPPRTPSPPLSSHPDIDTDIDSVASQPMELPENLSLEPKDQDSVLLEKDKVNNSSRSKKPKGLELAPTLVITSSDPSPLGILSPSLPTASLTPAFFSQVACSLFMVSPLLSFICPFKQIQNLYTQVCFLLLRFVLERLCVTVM
Method in brief: as §1

ETV2 = target: T4, ETV2 (Homo sapiens, UniProt O00321 1-342); conditions: protein: recombinant; tags: N-terminal GST; dsDNA, one strand shown
T4 sequence: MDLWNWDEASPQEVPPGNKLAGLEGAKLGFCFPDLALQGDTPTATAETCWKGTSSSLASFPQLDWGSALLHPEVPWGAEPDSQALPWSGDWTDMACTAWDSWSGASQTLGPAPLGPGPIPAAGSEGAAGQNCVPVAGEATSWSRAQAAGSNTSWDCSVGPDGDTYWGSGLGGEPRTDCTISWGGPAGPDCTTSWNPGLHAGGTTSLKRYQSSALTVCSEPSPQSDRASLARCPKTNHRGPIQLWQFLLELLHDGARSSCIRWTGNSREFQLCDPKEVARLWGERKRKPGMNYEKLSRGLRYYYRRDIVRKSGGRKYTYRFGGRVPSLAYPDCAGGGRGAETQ
Method in brief: as §1

ELF3 = target: T5, ELF3 (Homo sapiens, UniProt P78545 1-371); conditions: protein: recombinant; tags: N-terminal GST; dsDNA, one strand shown
T5 sequence: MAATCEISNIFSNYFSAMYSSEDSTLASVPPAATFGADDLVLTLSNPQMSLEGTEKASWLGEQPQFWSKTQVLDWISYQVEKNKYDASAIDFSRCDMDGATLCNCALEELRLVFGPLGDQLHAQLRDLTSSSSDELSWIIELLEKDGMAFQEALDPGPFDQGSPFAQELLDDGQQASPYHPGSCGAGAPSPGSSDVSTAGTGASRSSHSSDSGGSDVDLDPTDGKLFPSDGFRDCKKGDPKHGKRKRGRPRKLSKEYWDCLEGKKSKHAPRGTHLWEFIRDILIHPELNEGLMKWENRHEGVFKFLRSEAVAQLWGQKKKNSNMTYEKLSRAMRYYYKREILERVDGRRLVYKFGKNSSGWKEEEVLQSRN
Method in brief: as §1

CRX = CRX (Homo sapiens, UniProt O43186 1-299); conditions: protein: recombinant; tags: N-terminal GST; dsDNA, one strand shown
Chain of CRX (O43186 whole entry): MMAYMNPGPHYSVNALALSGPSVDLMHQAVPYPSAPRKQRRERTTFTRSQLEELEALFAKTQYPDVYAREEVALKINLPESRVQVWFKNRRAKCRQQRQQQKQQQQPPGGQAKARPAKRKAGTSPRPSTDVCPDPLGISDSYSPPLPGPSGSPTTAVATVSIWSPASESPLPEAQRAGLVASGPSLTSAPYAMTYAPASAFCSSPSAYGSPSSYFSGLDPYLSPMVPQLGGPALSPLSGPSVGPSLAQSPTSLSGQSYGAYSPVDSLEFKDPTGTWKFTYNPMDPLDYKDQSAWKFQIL
Method in brief: as §1

ETV1 = ETV1 (Homo sapiens, UniProt P50549 1-477); conditions: protein: recombinant; tags: N-terminal GST; dsDNA, one strand shown
Chain of ETV1 (P50549 whole entry): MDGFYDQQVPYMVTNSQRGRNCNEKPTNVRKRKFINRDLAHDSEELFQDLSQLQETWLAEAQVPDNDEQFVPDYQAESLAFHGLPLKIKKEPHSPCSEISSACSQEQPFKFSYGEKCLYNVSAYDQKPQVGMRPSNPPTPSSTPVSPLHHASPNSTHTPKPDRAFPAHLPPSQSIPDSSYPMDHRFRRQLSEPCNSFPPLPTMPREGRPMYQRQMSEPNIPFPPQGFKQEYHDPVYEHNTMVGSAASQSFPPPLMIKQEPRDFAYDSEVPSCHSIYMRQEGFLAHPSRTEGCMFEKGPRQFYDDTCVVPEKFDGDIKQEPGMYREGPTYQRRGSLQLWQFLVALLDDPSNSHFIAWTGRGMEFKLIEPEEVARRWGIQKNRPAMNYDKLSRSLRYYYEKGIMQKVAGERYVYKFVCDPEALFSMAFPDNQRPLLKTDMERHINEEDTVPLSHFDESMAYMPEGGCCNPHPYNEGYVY
Method in brief: as §1

ERF = target: T6, ERF (Homo sapiens, UniProt P50548 1-548); conditions: protein: recombinant; tags: N-terminal GST; dsDNA, one strand shown
T6 sequence: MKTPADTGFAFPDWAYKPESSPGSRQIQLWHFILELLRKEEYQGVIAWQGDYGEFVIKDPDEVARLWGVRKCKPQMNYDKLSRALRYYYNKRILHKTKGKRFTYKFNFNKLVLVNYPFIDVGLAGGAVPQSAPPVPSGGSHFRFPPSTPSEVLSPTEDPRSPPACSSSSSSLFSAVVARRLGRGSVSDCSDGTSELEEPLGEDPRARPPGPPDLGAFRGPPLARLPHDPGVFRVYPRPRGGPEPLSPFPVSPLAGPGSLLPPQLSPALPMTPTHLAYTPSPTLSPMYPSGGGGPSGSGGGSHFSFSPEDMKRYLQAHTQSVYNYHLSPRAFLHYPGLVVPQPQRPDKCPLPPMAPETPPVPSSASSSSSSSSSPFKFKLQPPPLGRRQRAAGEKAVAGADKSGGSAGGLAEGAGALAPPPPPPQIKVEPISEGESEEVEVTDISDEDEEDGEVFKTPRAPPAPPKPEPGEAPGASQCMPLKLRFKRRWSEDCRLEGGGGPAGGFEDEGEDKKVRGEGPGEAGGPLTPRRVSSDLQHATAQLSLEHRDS
Method in brief: as §1

ETV3L = target: T7, ETV3L (Homo sapiens, UniProt Q6ZN32 1-361); conditions: protein: recombinant; tags: N-terminal GST; dsDNA, one strand shown
T7 sequence: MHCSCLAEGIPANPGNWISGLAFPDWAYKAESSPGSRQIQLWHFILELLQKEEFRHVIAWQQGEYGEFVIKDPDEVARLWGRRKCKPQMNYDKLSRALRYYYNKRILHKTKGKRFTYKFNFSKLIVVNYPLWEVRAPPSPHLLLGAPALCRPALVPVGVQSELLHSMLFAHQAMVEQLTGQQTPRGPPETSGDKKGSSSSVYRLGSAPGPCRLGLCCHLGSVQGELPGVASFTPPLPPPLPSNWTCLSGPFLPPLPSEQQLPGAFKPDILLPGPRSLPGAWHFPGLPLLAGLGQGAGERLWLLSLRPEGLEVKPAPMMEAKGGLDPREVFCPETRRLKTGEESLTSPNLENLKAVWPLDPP
Method in brief: as §1

ETS2 = target: T8, ETS2 (Homo sapiens, UniProt P15036 1-469); conditions: protein: recombinant; tags: N-terminal GST; dsDNA, one strand shown
T8 sequence: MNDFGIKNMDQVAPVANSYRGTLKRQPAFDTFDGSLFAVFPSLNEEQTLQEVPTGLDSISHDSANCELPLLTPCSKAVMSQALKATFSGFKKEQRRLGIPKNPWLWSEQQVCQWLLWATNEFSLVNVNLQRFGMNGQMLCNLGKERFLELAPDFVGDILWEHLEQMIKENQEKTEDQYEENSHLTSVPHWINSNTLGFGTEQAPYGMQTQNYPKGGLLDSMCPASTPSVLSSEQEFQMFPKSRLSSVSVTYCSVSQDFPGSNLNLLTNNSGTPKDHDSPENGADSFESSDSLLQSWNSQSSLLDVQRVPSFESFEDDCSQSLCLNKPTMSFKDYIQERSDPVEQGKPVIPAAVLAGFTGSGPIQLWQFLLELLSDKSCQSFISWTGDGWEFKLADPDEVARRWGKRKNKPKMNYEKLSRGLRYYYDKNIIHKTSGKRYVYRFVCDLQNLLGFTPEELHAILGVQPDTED
Method in brief: as §1

SPDEF = target: T9, SPDEF (Homo sapiens, UniProt O95238 1-335); conditions: protein: recombinant; tags: N-terminal GST; dsDNA, one strand shown
T9 sequence: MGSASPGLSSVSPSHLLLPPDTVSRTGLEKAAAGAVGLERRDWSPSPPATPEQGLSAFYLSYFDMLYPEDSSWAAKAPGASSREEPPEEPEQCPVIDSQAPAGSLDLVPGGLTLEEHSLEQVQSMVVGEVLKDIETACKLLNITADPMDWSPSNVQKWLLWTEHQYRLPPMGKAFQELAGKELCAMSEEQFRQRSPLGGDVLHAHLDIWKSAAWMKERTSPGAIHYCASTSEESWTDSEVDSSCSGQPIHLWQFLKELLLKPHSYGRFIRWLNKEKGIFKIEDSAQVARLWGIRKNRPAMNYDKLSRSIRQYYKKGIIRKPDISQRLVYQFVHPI
Method in brief: as §1

ETV7 = target: T10, ETV7 (Homo sapiens, UniProt Q9Y603 1-341); conditions: protein: recombinant; tags: N-terminal GST; dsDNA, one strand shown
T10 sequence: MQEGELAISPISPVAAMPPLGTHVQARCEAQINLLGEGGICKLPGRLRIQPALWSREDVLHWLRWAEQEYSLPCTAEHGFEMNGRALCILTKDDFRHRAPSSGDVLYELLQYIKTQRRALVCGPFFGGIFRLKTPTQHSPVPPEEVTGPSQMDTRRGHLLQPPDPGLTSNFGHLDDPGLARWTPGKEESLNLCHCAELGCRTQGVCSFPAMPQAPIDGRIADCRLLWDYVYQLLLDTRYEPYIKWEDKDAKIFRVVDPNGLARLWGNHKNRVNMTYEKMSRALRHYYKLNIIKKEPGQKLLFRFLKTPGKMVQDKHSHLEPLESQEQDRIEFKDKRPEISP
Method in brief: as §1

ELF5 = target: T11, ELF5 (Homo sapiens, UniProt Q9UKW6-2 1-255); conditions: protein: recombinant; tags: N-terminal GST; dsDNA, one strand shown
T11 sequence: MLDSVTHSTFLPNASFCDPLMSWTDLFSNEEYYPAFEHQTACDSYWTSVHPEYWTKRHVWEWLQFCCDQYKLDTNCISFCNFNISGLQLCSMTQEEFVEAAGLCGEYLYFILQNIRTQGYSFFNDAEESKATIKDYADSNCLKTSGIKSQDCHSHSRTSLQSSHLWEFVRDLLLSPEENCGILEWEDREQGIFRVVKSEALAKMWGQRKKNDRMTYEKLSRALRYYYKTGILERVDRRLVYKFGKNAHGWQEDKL
Method in brief: as §1

ETV3 = target: T12, ETV3 (Homo sapiens, UniProt P41162-2 1-143); conditions: protein: recombinant; tags: N-terminal GST; dsDNA, one strand shown
T12 sequence: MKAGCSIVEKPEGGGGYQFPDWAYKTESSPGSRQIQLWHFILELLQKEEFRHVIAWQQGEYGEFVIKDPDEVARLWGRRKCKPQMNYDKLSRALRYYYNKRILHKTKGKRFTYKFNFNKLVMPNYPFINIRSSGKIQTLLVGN
Method in brief: as §1

ETV6 = ETV6 (Homo sapiens, UniProt P41212 1-452); conditions: protein: recombinant; tags: N-terminal GST; dsDNA, one strand shown
Chain of ETV6 (P41212 whole entry): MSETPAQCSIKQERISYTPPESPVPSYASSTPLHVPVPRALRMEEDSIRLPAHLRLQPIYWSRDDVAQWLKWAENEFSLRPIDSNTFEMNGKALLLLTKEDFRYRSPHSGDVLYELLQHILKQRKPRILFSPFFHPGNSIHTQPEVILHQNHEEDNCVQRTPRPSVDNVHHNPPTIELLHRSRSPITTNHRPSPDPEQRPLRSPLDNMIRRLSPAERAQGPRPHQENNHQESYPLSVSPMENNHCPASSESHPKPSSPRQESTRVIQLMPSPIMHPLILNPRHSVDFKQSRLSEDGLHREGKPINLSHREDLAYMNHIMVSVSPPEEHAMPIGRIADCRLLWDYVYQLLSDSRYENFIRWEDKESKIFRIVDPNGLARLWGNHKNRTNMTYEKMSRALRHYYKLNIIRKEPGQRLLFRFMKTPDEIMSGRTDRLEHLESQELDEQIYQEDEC
Method in brief: as §1

Question: Which binding signal (FEV) does the source give for TATGAC here?
Answer: The binding signal was 1.25 fold enrichment (6-mer frequency, TF over GST control).

Question: And the binding signal (ETV5)?
Answer: Its binding signal is 1.33 fold enrichment (6-mer frequency, TF over GST control).

Question: And the binding signal (HSF1)?
Answer: The binding signal was 1.18 fold enrichment (6-mer frequency, TF over GST control).

Question: What about the binding signal (SPIC) of the same sequence?
Answer: Its binding signal is 1.28 fold enrichment (6-mer frequency, TF over GST control).

Question: What about the binding signal (ELF4) of the same sequence?
Answer: The binding signal was 1.32 fold enrichment (6-mer frequency, TF over GST control).

Question: And the binding signal (ELK4)?
Answer: The binding signal was 1.45 fold enrichment (6-mer frequency, TF over GST control).

Question: And the binding signal (ETV2)?
Answer: The binding signal was 1.23 fold enrichment (6-mer frequency, TF over GST control).

Question: What about the binding signal (ELF3) of the same sequence?
Answer: The binding signal was 1.45 fold enrichment (6-mer frequency, TF over GST control).

Question: What about the binding signal (CRX) of the same sequence?
Answer: The binding signal was 1.23 fold enrichment (6-mer frequency, TF over GST control).

Question: What about the binding signal (ETV1) of the same sequence?
Answer: The binding signal was 1.26 fold enrichment (6-mer frequency, TF over GST control).

Question: What about the binding signal (ERF) of the same sequence?
Answer: The binding signal was 1.39 fold enrichment (6-mer frequency, TF over GST control).

Question: And the binding signal (ETV3L)?
Answer: Its binding signal is 1.36 fold enrichment (6-mer frequency, TF over GST control).

Question: And the binding signal (ETS2)?
Answer: The binding signal was 1.31 fold enrichment (6-mer frequency, TF over GST control).

Question: And the binding signal (SPDEF)?
Answer: The binding signal was 1.33 fold enrichment (6-mer frequency, TF over GST control).

Question: And the binding signal (ETV7)?
Answer: Its binding signal is 1.29 fold enrichment (6-mer frequency, TF over GST control).

Question: What about the binding signal (ELF5) of the same sequence?
Answer: Its binding signal is 1.29 fold enrichment (6-mer frequency, TF over GST control).

Question: And the binding signal (ETV3)?
Answer: The binding signal was 1.2 fold enrichment (6-mer frequency, TF over GST control).

Question: What about the binding signal (ETV6) of the same sequence?
Answer: The binding signal was 1.25 fold enrichment (6-mer frequency, TF over GST control).
